Sampled rows, rich in hits. Any-hit rate of the full collection: about 6.7%.
Pf Dd2 inh: P. falciparum Dd2 growth inhibitors, primary screen, SYBR Green fluorescence, single dose replicates; 72 h; hits give low values; activity change, % at 10 µM; actives 2.3% (n = 94,000); AID 1159554, 2015; in the data active means activity change below about -80%; inconclusive means no clear call, values can overlap the other calls
T cruzi growth-1: T. cruzi intracellular proliferation inhibitors, primary screen, cell-based, beta-gal Tulahuen parasites, NIH3T3 host, luminescence; T. cruzi beta-gal in NIH3T3, GalScreen luminescence, 90 h; inhibition, % at 8.34 µM; actives 5.9% (n = 77,000);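 active means mean inhibition above about 93%, with at least 55% of replicates each passing it, limit read from the data, passing the limit was not always enough; inconclusive means only one of those two conditions holds; inactive means neither condition holds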
C diff HTS: C. difficile growth inhibitors, primary screen, HTS | Clostridium difficile clinical isolate growth, OD600, 24 h; hits give low values | growth activity, negative = inhibition, % at 16 µg/mL (by protocol) | actives 0.25% (n = 86,000) | AID 1259249, 2017;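 active means mean growth activity at or below -80% and every replicate also at or below -80%; inconclusive means mean at or below -80% but some replicate above -80%; inactive means mean growth activity above -80%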
T cruzi growth-2: T. cruzi intracellular proliferation inhibitors, confirmation, cell-based, NIH3T3 host, beta-gal parasite, luminescence, cherry-pick; actives 72% (n = 5,600); inhibition, % at 8.35 µM; shares compounds with T cruzi growth-1; T. cruzi beta-gal in NIH3T3, GalScreen luminescence, 90 h; AID 651739, 2012;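 active means mean replicate inhibition above about 95% and at least 55% of replicates individually reaching it, limit read from the data; inconclusive means only one of the two criteria is met; inactive means neither criterion is met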
T cruzi growth-3: inhibitors of intracellular T. cruzi replication, confirmation, NIH3T3 host cells, beta-gal parasites, cherry-pick, set 2; AID 651740, 2012; shares compounds with T cruzi growth-1; actives 21% (n = 5,600); inhibition, % at 2.09 µM; T. cruzi beta-gal in NIH3T3, GalScreen luminescence, 90 h;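 active means mean inhibition above about 95%, with at least 55% of replicates also reaching it, limit read from the data; inconclusive means meets just one of the two conditions; inactive means meets neither condition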
3T3 cytotox: cytotoxicity in mouse NIH/3T3 fibroblasts, confirmation, cytotoxicity control for T. cruzi proliferation inhibitor project, cell-based, cherry-pick, single point. shares compounds with T cruzi growth-1. NIH/3T3 viability, CellTiter-Glo ATP luminescence, 90 h. cytotoxicity (signal decrease), % at 8.35 µM. actives 14% (n = 5,600);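 active means mean signal decrease across replicates above about 35% based on untreated-well scatter, with enough replicates individually passing, limit read from the data; inconclusive means no rule stated though some were filed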
3T3 cytotox 2: NIH/3T3 fibroblast cytotoxicity, confirmation, cytotoxicity control, cell-based, cherry-pick, single point, set 2. shares compounds with T cruzi growth-1. NIH/3T3 viability, CellTiter-Glo ATP luminescence, 90 h. inhibition, % at 24.9 µM. actives 56% (n = 5,600). AID 651744, 2012;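 active means mean loss of cell viability signal at or above a set limit, and enough replicates individually reaching it; inconclusive means meets only the mean limit or only the replicate share; inactive means meets neither condition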
Each line names hits and unclear results; the compound was inactive in the other large screens (follow-up assays come after a bar, where shown).

CN1CCCCN2[C@H](CO)[C@@H](c3ccc(/C=C/c4ccccc4)cc3)[C@H]2C1	none
COc1ccc(S(=O)(=O)N(C)C[C@@H]2Oc3ncc(C#Cc4ccccc4)cc3C(=O)N([C@H](C)CO)C[C@@H]2C)cc1	T cruzi growth-1 109 | T cruzi growth-2 101 | T cruzi growth-3 inactive | 3T3 cytotox inactive | 3T3 cytotox 2 63
COc1ccc(NC(=O)N2CCCCN3[C@H](CO)[C@@H](c4ccc(-c5ccccc5C)cc4)[C@H]3C2)cc1	T cruzi growth-1 109 | T cruzi growth-2 103 | T cruzi growth-3 inactive | 3T3 cytotox 40 | 3T3 cytotox 2 103
OC[C@@H]1[C@H](c2ccc(/C=C/c3ccccc3)cc2)[C@@H]2CN(Cc3cccnc3)CCCCN12	T cruzi growth-1 105 | T cruzi growth-2 111 | T cruzi growth-3 inactive | 3T3 cytotox 41 | 3T3 cytotox 2 103
C[C@@H]1CN([C@@H](C)CO)C(=O)c2cc(NC(=O)NC3CCCCC3)ccc2O[C@@H](C)CCCCO[C@@H]1CN(C)Cc1ccccc1	none
N#C[C@H]1N[C@H](CO)[C@H]1c1ccc(C#Cc2ccccc2F)cc1	none
O=C(Nc1ccc(F)cc1)N1CCCCN2[C@@H](CO)[C@H](c3ccc(C#Cc4ccccn4)cc3)[C@@H]2C1	T cruzi growth-1 123 | T cruzi growth-2 107 | T cruzi growth-3 inactive | 3T3 cytotox inactive | 3T3 cytotox 2 inactive
O=C(Cc1cccnc1)N1CC[C@@H]2[C@@H](CO)Nc3ccc(C#Cc4ccccc4F)cc3[C@@H]21	none (no result: T cruzi growth-1)
Cc1ccc(S(=O)(=O)N2C[C@@H](O)COC[C@H]3O[C@@H](CC(=O)N[C@@H]4CCN(Cc5ccccc5)C4)CC[C@@H]32)cc1	T cruzi growth-1 97.9 (no result: C diff HTS) | T cruzi growth-2 inactive | T cruzi growth-3 inactive | 3T3 cytotox inactive | 3T3 cytotox 2 inactive
COc1ccc(S(=O)(=O)Nc2ccc3c(c2)C(=O)N([C@@H](C)CO)C[C@H](C)[C@H](CN(C)S(=O)(=O)c2cn(C)cn2)O3)cc1	none
C[C@@H]1CCCCO[C@H](CN(C)C(=O)Nc2ccc(C(F)(F)F)cc2)[C@@H](C)CN([C@H](C)CO)C(=O)c2cc(NC(=O)NC3CCCCC3)ccc2O1	T cruzi growth-1 113 | T cruzi growth-2 108 | T cruzi growth-3 inactive | 3T3 cytotox inactive | 3T3 cytotox 2 inactive
C[C@H]1CN([C@@H](C)CO)S(=O)(=O)c2ccc(C#Cc3ccccn3)cc2O[C@H]1CN(C)Cc1ccc(F)cc1	T cruzi growth-1 116.2 | T cruzi growth-2 102.9 | T cruzi growth-3 inactive | 3T3 cytotox inactive | 3T3 cytotox 2 37.2
Cc1ccccc1S(=O)(=O)N1CC[C@@H]2[C@H](CO)Nc3ccc(-c4ccccc4)cc3[C@@H]21	T cruzi growth-1 107 | T cruzi growth-2 102 | T cruzi growth-3 inconclusive | 3T3 cytotox inactive | 3T3 cytotox 2 104
C[C@H](CO)N1C[C@H](C)[C@H](CN(C)Cc2ccc3c(c2)OCO3)OCCCC[C@H](C)Oc2ccc(NS(=O)(=O)c3ccc(F)cc3)cc2C1=O	T cruzi growth-1 112 (no result: C diff HTS) | T cruzi growth-2 110 | T cruzi growth-3 inactive | 3T3 cytotox inactive | 3T3 cytotox 2 59
C[C@@H]1CN([C@H](C)CO)C(=O)c2cccc(NC(=O)c3cnccn3)c2O[C@H]1CN(C)Cc1ccccc1	none
C[C@H](CO)N1C[C@H](C)[C@@H](CN(C)Cc2ccc(Cl)c(Cl)c2)OCCCC[C@H](C)Oc2ccc(NC(=O)Nc3ccc4c(c3)OCO4)cc2C1=O	none
Cc1ccccc1-c1ccc2c(c1)O[C@@H](CN(C)C(=O)Nc1ccc(C(F)(F)F)cc1)[C@@H](C)CN([C@@H](C)CO)S2(=O)=O	none
CC(C)C#Cc1ccc2c(c1)O[C@@H](CN(C)C(=O)C1CCCCC1)[C@H](C)CN([C@H](C)CO)S2(=O)=O	Pf Dd2 inh -83, T cruzi growth-1 104 | T cruzi growth-2 103 | T cruzi growth-3 inactive | 3T3 cytotox inconclusive | 3T3 cytotox 2 105
N#C[C@@H]1[C@H](c2ccc(-c3ccccc3F)cc2)[C@H](CO)N1C(=O)Cc1ccccc1	none
C[C@@H]1CN([C@H](C)CO)S(=O)(=O)c2ccc(C#CCN(C)C)cc2O[C@H]1CN(C)Cc1ccc2c(c1)OCO2	T cruzi growth-1 105 | T cruzi growth-2 100 | T cruzi growth-3 inactive | 3T3 cytotox 59 | 3T3 cytotox 2 107
COc1ccc(C#Cc2cnc3c(c2)C(=O)N([C@@H](C)CO)C[C@H](C)[C@H](CN(C)CC2CC2)O3)cc1	none (no result: T cruzi growth-1)
CCCN(C)C[C@H]1Oc2cc(C#CC(C)(C)O)ccc2S(=O)(=O)N([C@H](C)CO)C[C@H]1C	none
CCCN(C)C[C@H]1OCCCC[C@H](C)Oc2ccc(NS(=O)(=O)c3cccs3)cc2C(=O)N([C@H](C)CO)C[C@H]1C	Pf Dd2 inh inconclusive
C[C@@H]1CN([C@H](C)CO)S(=O)(=O)c2ccc(C3=CCCCC3)cc2O[C@H]1CN(C)C(=O)c1ccc(F)cc1	none
OC[C@@H]1[C@H](c2ccc(C3=CCCC3)cc2)[C@H]2CN(Cc3cccnc3)CCCCN12	none
Cc1ccccc1S(=O)(=O)N1C[C@H](O)COC[C@H]2O[C@@H](CC(=O)N3CCOCC3)CC[C@@H]21	none (no result: C diff HTS)
OC[C@@H]1[C@H](c2ccc(C#CC3CC3)cc2)[C@H]2CN(CCC(F)(F)F)CCCCN12	T cruzi growth-1 104.9 | T cruzi growth-2 107.7 | T cruzi growth-3 inconclusive | 3T3 cytotox inactive | 3T3 cytotox 2 104.4
Cc1cccc(-c2ccc([C@@H]3[C@H]4CN(S(=O)(=O)c5cn(C)cn5)CCCCN4[C@H]3CO)cc2)c1	none
Cc1cccc(S(=O)(=O)N2CCCCN3[C@H](CO)[C@H](c4ccc(C#CC5CC5)cc4)[C@H]3C2)c1	none
CO[C@@H]1CN(C)C(=O)c2cc(NC(=O)CC(F)(F)F)ccc2OC[C@H](C)NC[C@@H]1C	none (no result: T cruzi growth-1)
O=C(Nc1ccc2c(c1)OCO2)N[C@H]1CC[C@@H](CCNC(=O)C2CCCC2)O[C@@H]1CO	none (no result: T cruzi growth-1)
Cc1ccc(-c2cnc3c(c2)C(=O)N([C@H](C)CO)C[C@@H](C)[C@@H](CN(C)CC2CCCC2)O3)cc1	none

Screening results (PubChem BioAssay)
